Here are results for 16 molecules from PubChem BioAssay.

Structures are written as SMILES. Active and inactive are the calls of the source.

Assay [1] addresses Albumin (Bos taurus) (UniProt P02769). The assay is described as follows: compounds binding labelled BSA control protein – biochemical, small-molecule microarray, Alexa647 label, 635/667 nm fluorescence, artefact control for SMM control protein annotation, profiling panel (AID 1118).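 Note: score merges 667 nm emission intensity and signal-to-noise per printed compound spot.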 The conditions noted are these: BSA-A647 binding, fluorescence 635 nm, higher = more signal.
Assay [2] is described as follows: probe aXIP binding to arrayed compounds – biochemical, NeuroSMM set, 635/667 nm fluorescence, primary screen (AID 1119).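 Note: probe is the protein aXip251-270 applied at 1 µg/mL to compound-printed slides; binding of probe to printed compounds measured as 667 nm fluorescence plus signal to noise.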 Particulars: small-molecule microarray, higher = more signal, called active from +8 up or from −8 down.
The nature of assay [3]: probe aNOTCH3 binding on compound microarray – biochemical, small-molecule microarray, 635/667 nm fluorescence, primary screen (AID 1120).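 Note: probe is a biotin-tagged antibody raised against NOTCH3 rather than NOTCH3 protein; score merges spot fluorescence near 667 nm with spot signal to noise.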 Particulars: higher = more signal.
Assay [4] is described as follows: probe aNOTCH2 binding on compound microarray – biochemical, small-molecule microarray, 635/667 nm fluorescence, primary screen (AID 1121).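 Note: score merges feature fluorescence read at 667 nm with its signal to noise.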 The conditions noted are these: higher = more signal.
Assay [5] addresses Carbonic anhydrase 2 (Homo sapiens) (UniProt P00918). In words: compounds binding carbonic anhydrase 2 – biochemical, small-molecule microarray, Alexa647-labelled CAII, profiling panel (AID 1122). The conditions noted are these: CAII-A647 binding fluorescence, higher = more signal.
Assay [6] is described as follows: COS7 lysate on small-molecule microarray, probe aHis, 635 nm (AID 1123).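 Note: z-score combines 667nm fluorescence intensity with signal-to-noise per printed compound spot.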 The conditions noted are these: COS7 cell lysate, fluorescence, higher = more signal.
Assay [7] is described as follows: probe aLAP1 signal on lysate-treated microarray – cell lysate, small-molecule microarray, COS7 lysate, primary screen (AID 1124).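 Note: lysate comes from COS7 cells expressing LAP1 and is applied at 0.3 µg/mL; score merges spot fluorescence near 667 nm with signal-to-noise over triplicate slides.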 Particulars: probe aLAP1, fluorescence, higher = more signal.
Assay [8] relates to Sam68 (KHDRBS1). In words: compounds binding KHDRBS1 protein – biochemical, small-molecule microarray, 635 nm fluorescence, primary screen (AID 1125).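 Note: score merges 667 nm channel intensity with signal to noise over triplicate slides.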 The conditions noted are these: higher = more signal.
In assay [9] the test system is Chordin-like protein 2 (CHRDL2). In words: compounds binding chordin-like 2 – biochemical, small-molecule microarray, 635 nm fluorescence, primary screen (AID 1126).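 Note: printed compound slides probed with Chrdl2 protein at 4 µg/mL for 1 h at 4 C; score merges 667 nm emission intensity with signal to noise over three replicate slides.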 The conditions noted are these: fluorescence 635 nm, higher = more signal.
The target of assay [10] is Concanavalin-A (Canavalia ensiformis) (UniProt P02866). The assay is described as follows: compounds binding concanavalin A lectin – biochemical, small-molecule microarray, Alexa647 label, 635 nm, artefact control for SMM control protein annotation, primary screen (AID 1127).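 Note: z combines 667 nm emission intensity with signal-to-noise across three replicate slides.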 The conditions noted are these: ConA-A647 binding fluorescence, higher = more signal.
Sequence of Concanavalin-A (Canavalia ensiformis) (P02866 whole entry, looked up): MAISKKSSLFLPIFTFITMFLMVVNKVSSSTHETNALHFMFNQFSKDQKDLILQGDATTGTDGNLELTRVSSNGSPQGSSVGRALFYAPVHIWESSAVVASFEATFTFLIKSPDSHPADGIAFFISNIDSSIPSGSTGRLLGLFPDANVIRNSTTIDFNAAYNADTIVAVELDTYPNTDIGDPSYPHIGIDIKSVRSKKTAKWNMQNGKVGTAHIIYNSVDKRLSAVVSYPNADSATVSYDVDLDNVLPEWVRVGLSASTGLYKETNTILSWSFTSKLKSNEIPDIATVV

Sequence of Albumin (Bos taurus) (P02769 whole entry, looked up): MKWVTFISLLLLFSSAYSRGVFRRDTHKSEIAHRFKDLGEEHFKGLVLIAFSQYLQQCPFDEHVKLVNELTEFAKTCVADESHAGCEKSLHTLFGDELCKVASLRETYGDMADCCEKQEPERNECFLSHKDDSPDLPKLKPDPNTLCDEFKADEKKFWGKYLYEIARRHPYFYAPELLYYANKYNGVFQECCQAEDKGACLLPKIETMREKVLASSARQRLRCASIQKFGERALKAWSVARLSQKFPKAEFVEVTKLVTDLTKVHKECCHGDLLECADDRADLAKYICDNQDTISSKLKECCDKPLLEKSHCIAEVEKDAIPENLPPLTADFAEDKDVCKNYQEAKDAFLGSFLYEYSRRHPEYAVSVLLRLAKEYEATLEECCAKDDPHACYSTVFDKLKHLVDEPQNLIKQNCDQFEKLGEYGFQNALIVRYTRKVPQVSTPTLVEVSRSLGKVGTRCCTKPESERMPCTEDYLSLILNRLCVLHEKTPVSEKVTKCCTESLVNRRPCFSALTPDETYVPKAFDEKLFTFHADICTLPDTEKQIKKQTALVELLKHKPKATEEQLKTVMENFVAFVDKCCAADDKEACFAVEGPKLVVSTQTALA

In the case of `C=CCC(OC(C)=O)[C@@H]1[C@@H](N(Cc2ccc(-c3cccc(C(F)(F)F)c3)o2)C(=O)Cc2ccc(F)cc2)c2cc(OCCCO)ccc2N1C(=O)Cc1ccc(OC)cc1` (stereo not given in full), the composite z-score in assay [1] is -0.0141; in assay [3], -0.0918; in assay [4], -0.124; in [5], -0.498; in [6] it was -1; in assay [7], -0.348. Further, the results for the composite z-score in assay [8], in [9] and in assay [10] were -3.75, 0.149 and -1.29, respectively. Besides, the composite Z-score in assay [2] is -0.105 (inactive).

For `CN(C)C(=O)[C@]1(Cc2ccccc2CN=[N+]=[N-])N=C(c2ccc(OCCCO)cc2)O[C@@H]1c1ccccc1CN=[N+]=[N-]`, the composite z-score in assay [1] is 0.933; in assay [3], 0.442; in assay [4], -0.0508; in assay [5], 0.545; in [6], 2.72; in assay [7], 0.751. Also, the composite z-score in assay [8] was 1.32; in assay [9], -0.223; in [10], 0.758. The composite Z-score in [2] is -0.384 (inactive).

With `O=C1C2C=CC(C(O)c3ccc(F)cc3)N(Nc3ccccc3F)C2C(=O)N1c1ccccc1` (stereo not given), the composite z-score is 0.983 in assay [1]; 0.323 in assay [3]; -0.0194 in assay [4]; 0.823 in [5]; 3.13 in assay [6]; -0.0953 in assay [7]. Also, the composite z-score in assay [8] is 1.13; in [9] it was -0.868; in assay [10], 0.493. In addition, the composite Z-score in [2] is 0.482 (inactive).

On to `CCCC[C@@H]1C[C@H]1[C@@H](NC(=O)c1ccco1)c1ccc(C(=O)OC)cc1`, for which the composite z-score in assay [1] was 0.623; in assay [3], -0.0967; in [4], -0.11; in [5] it was 0.39; in [6], 0.792; in assay [7], 0.187. Besides, the composite z-score was 0.0166 in assay [8], 0.0374 in [9] and -0.112 in assay [10]. In addition, the composite Z-score in [2] was 0.224 (inactive).

On to `Cc1ccc(S[C@]2(C(=O)NCCN3CCOCC3)CC(=O)N(Cc3ccccc3)[C@@H]2c2ccc(CO)cc2I)cc1`, for which the composite z-score in [1] was 0.285; in assay [3], -0.165; in [4], -0.14; in assay [5] it was 0.667; in assay [6] it was 1.43; in assay [7], 0.202. In addition, the composite z-score in [8] was -0.388; in assay [9] it was -1.59; in [10], -0.112. Further, in assay [2], the composite Z-score is 0.994 (inactive).

For the molecule `O=C1OCCC/C=C\[C@H]2OC34C=CCN(Cc5ccccc5)C(=O)[C@H]3N(CCCCCCO)C(=O)[C@@H]4C12` (stereo not given in full), the composite z-score in [1] was -0.449; in [3], -0.262; in [4] it was -0.141; in [5], 0.893; in [6], -0.19; in assay [7] it was 0.468. The composite z-score in [8] is 0.139; in assay [9] it was -1.24; in assay [10], -1.3. Further, the composite Z-score in assay [2] was 0.986 (inactive).

Regarding `[N-]=[N+]=NCc1ccccc1[C@@H]1OC(c2ccc(OCCCO)cc2)=N[C@]1(Cc1ccccc1N=[N+]=[N-])C(=O)N1CCOCC1`, the composite z-score in [1] turned out to be 0.809; in assay [3], 0.387; in assay [4] it was 0.408; in [5], 0.765; in assay [6], 2.9; in assay [7] it was 0.493. Also, the composite z-score is 1.29 in assay [8], -0.119 in assay [9] and 1.21 in [10]. In addition, in assay [2], the composite Z-score is 0.105 (inactive).

For `[N-]=[N+]=NCc1ccccc1C[C@@]1(C(=O)NCC(O)CO)N=C(c2ccc(OCCCO)cc2)O[C@@H]1c1ccccc1N=[N+]=[N-]` (stereo not given in full), the composite z-score was 0.987 in assay [1]; 0.318 in assay [3]; -0.0814 in assay [4]; 0.69 in [5]; 3.14 in assay [6]; 0.791 in assay [7]. The composite z-score in assay [8] is 1.31; in assay [9] it was -0.655; in assay [10], 1.1. For the same molecule, in [2], the composite Z-score was 1.26 (inactive).

Turning to `COCCCN1C(=O)[C@@]2(c3ccc([N+](=O)[O-])cc3)CC(=O)N(C3CCCCC3)[C@@H]2c2ccc(CO)cc21`, the composite z-score was -0.132 in [1]; -0.207 in assay [3]; -0.153 in [4]; -0.277 in assay [5]; 0.143 in [6]; -0.322 in [7]. For the same molecule, the composite z-score in assay [8] was 0.134; in assay [9], 0.778; in assay [10], 0.734. In assay [2], the composite Z-score was 0.0221 (inactive).

For the molecule `C=CCOC(=O)[C@H]1[C@@H]2C(=O)O[C@@H](c3ccccc3)[C@@H](c3ccccc3)N2[C@@H](c2ccc(OCCOC(=O)[C@@H]3C[C@@H]4C(=O)N[C@@H](CCCC[N+](C)(C)C)C(=O)N4[C@@H]3c3ccc(O)cc3)cc2)[C@]12C(=O)Nc1ccccc12`, the composite z-score in assay [1] was 0.0987; in assay [3] it was 0.011; in assay [4] it was -0.171; in assay [5] it was 0.624; in assay [6], 0.875; in [7], 0.284. In addition, the composite z-score in [8] was found to be 1.31; in assay [9], 1.08; in [10] it was 1.12. Moreover, the composite Z-score in assay [2] was 0.0848 (inactive).

Take `C=CCOC(=O)[C@H]1[C@@H]2C(=O)O[C@@H](c3ccccc3)[C@@H](c3ccccc3)N2[C@@H](c2ccc(OCCOC(=O)[C@@H]3C[C@@H]4C(=O)N5CCC[C@H]5C(=O)N4[C@@H]3c3cccc(OCCO)c3)cc2)[C@]12C(=O)Nc1ccccc12`: the composite z-score is -0.292 in [1]; 0.336 in assay [3]; 0.0087 in assay [4]; 0.192 in [5]; 1.73 in assay [6]; 0.383 in [7]. For the same molecule, the composite z-score in assay [8] is 1.29; in assay [9], 0.902; in assay [10], 1.17. For the same molecule, the composite Z-score in assay [2] was 0.594 (inactive).

On to `O=C1c2ccccc2[C@](Cc2ccccc2I)(C(=O)NC2CC2)[C@H](c2ccc(CO)cc2)N1C1CCCCC1`, for which the composite z-score is 0.767 in [1]; 0.174 in [3]; -0.0551 in [4]; 0.636 in assay [5]; 2.12 in [6]; 1.49 in assay [7]. Besides, the composite z-score in assay [8] was 1.22; in assay [9], 0.273; in assay [10], 1.2. For the same molecule, the composite Z-score in [2] is 0.0542 (inactive).

Consider `CN(C)CCCNC(=O)[C@@]1(C)c2ccccc2C(=O)N(Cc2cc(F)cc(C(F)(F)F)c2)[C@H]1c1ccc(CO)cc1`, for which the composite z-score in assay [1] was 0.56; in assay [3] it was -0.159; in assay [4], -0.0895; in assay [5], 0.769; in assay [6], -0.065; in assay [7] it was 0.457. Further, the composite z-score in assay [8] is 0.303; in [9] it was -1.66; in assay [10], -0.282. Also, the composite Z-score in [2] is 0.101 (inactive).

Turning to `CN(C)C(=O)[C@]1(Cc2ccccc2N=[N+]=[N-])N=C(c2ccc(OCCCO)cc2)O[C@@H]1c1ccccc1`, the composite z-score in assay [1] is 0.724; in [3], 0.0522; in assay [4] it was -0.0013; in assay [5], 0.623; in assay [6], 2.22; in assay [7], 0.644. For the same molecule, the composite z-score came to 1.31 in assay [8], 0.0709 in [9] and 1.13 in assay [10]. The composite Z-score in assay [2] is -0.316 (inactive).

Regarding `C[C@@H]1ON(c2cccc(C(=O)OC(C)(C)C)c2)[C@H](c2ccc(Br)cc2)[C@H]1C(=O)N1C(=O)OC[C@H]1Cc1ccccc1`, the composite z-score was 0.0512 in assay [1]; 0.0325 in assay [3]; -0.0454 in [4]; 0.133 in assay [5]; 1.2 in [6]; 0.261 in assay [7]. The composite z-score in assay [8] is 1.21; in [9] it was 0.52; in assay [10] it was 1.09. In addition, the composite Z-score in assay [2] is 0.0724 (inactive).

For the molecule `CC(C)N1C(=O)c2ccccc2[C@](C)(C(=O)NCc2ccccc2)[C@@H]1c1ccc(CO)cc1`, the composite z-score in [1] is 0.182; in assay [3] it was -0.245; in assay [4], -0.0323; in assay [5], 0.703; in [6], -0.129; in [7], 0.967. For the same molecule, the figures for the composite z-score in assay [8], in [9] and in [10] were -0.484, -0.798 and -0.866, respectively. For the same molecule, the composite Z-score in assay [2] was 1.32 (inactive).
